Results from PubChem BioAssay (NCI).
This is part of a sample that, as a whole, favours compounds with a hit. Of some 79,000 tested, about 15% had one in any assay. Calls of active or inactive are those of the source. Cut-off read from the data, not from the text of the source: active = growth inhibition above about 70%; inactive = the rest.

Columns and labels:
[1] = NCI Yeast Anticancer Drug Screen. Data for the wt2 strain (AID 169);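 note: 0% = growth of vehicle-treated yeast cultures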; conditions: S. cerevisiae wt2 strain growth inhibition, active compounds read high
Summary of the method: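 Against vehicle-treated controls, the growth of yeast exposed to each compound was compared, and the inhibition was recorded.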

[2] = NCI Yeast Anticancer Drug Screen. Data for the mlh1 strain (AID 171);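 note: 0% = growth of vehicle-treated control cultures of the same strain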; conditions: S. cerevisiae mlh1 strain growth inhibition, active compounds read high
Summary of the method: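 Measured: yeast growth. Reference: vehicle-treated controls. Organism: strain with a defined alteration affecting DNA damage repair or cell cycle control, treated with compound.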

[3] = NCI Yeast Anticancer Drug Screen. Data for the mlh1 rad18 strain (AID 175); conditions: S. cerevisiae mlh1 rad18 strain growth inhibition, active compounds read high
Summary of the method: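 Genetically defined yeast (DNA repair-deficient) exposed to compounds; growth inhibition determined relative to vehicle.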

[4] = NCI Yeast Anticancer Drug Screen. Data for the rad18 strain (AID 177); conditions: S. cerevisiae rad18 mutant growth inhibition, active compounds read high
Summary of the method: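 Vehicle-treated cultures served as the baseline for scoring compound-induced growth inhibition in DNA-repair-mutant yeast.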

[5] = NCI Yeast Anticancer Drug Screen. Data for the rad52 strain (AID 147);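 note: 0% = growth of vehicle-treated control cultures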; conditions: S. cerevisiae rad52 mutant growth inhibition, active compounds read high
Summary of the method: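 The repair-mutant yeast strain was incubated with compounds, then growth was read and inhibition derived relative to vehicle.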

[6] = NCI Yeast Anticancer Drug Screen. Data for the wt1 strain (AID 149);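 note: 0% = growth of vehicle-treated wt1 cultures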; conditions: S. cerevisiae wt1 strain (SPY 50644) growth inhibition, active compounds read high
Summary of the method: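 Compounds are added to wt1 yeast cultures. Growth is then measured. Inhibition is expressed relative to vehicle-treated controls.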

[7] = NCI Yeast Anticancer Drug Screen. Data for the rad50EPP+ strain (AID 151);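 note: 0% = growth of vehicle-treated control cultures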; conditions: S. cerevisiae rad50 mutant strain, active compounds read high
Summary of the method: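 Vehicle-normalised growth inhibition; rad50EPP+ yeast strain, altered in DNA damage repair, compound-treated.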

[8] = NCI Yeast Anticancer Drug Screen. Data for the mgt1 strain (AID 153); conditions: S. cerevisiae mgt1 mutant growth inhibition, active compounds read high
Summary of the method: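 Vehicle-normalized growth inhibition is determined in mgt1 yeast, a strain selected for a defined alteration in DNA repair or cell cycle control.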

[9] = NCI Yeast Anticancer Drug Screen. Data for the rad50 strain (AID 155);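 note: 0% = growth of vehicle-only cultures of the same strain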; conditions: S. cerevisiae rad50 strain growth inhibition, active compounds read high
Summary of the method: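 Inhibition values express reduced yeast growth in compound-treated cultures relative to vehicle-treated controls.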

[10] = NCI Yeast Anticancer Drug Screen. Data for the mec2-1 strain (AID 157); conditions: S. cerevisiae mec2-1 strain, active compounds read high
Summary of the method: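 Mutant yeast (mec2-1) grown with compound; growth inhibition relative to vehicle control reported.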

[11] = NCI Yeast Anticancer Drug Screen. Data for the rad14 strain (AID 159);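 note: 0% = growth of vehicle-treated control cultures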; conditions: S. cerevisiae rad14 strain growth inhibition, active compounds read high
Summary of the method: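 A mutant yeast strain defective in DNA damage repair is treated with compound; inhibition of its growth is scored against untreated, vehicle-exposed cultures.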

[12] = NCI Yeast Anticancer Drug Screen. Data for the sgs1 mgt1 strain (AID 161);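 note: 0% = growth of cultures given vehicle only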; conditions: S. cerevisiae sgs1 mgt1 strain, active compounds read high
Summary of the method: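 Yeast cells carrying a defined DNA-repair defect were exposed to test compounds. Growth inhibition was measured relative to vehicle-treated controls.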

[13] = NCI Yeast Anticancer Drug Screen. Data for the CLN2oe strain (AID 163);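 note: 0% = growth of vehicle-only control cultures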; conditions: S. cerevisiae CLN2oe strain, active compounds read high
Summary of the method: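 Compounds are applied to yeast harbouring a defined cell-cycle control change; reduced growth compared with vehicle-treated controls gives the value.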

[14] = NCI Yeast Anticancer Drug Screen. Data for the cln2 rad14 strain (AID 165);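 note: 0% = growth equal to vehicle treated cultures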; conditions: S. cerevisiae cln2 rad14 strain, active compounds read high
Summary of the method: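 Readout is yeast growth inhibition versus vehicle-treated controls, using a strain with cln2 and rad14 alterations exposed to compound.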

[15] = NCI Yeast Anticancer Drug Screen. Data for the sgs1 strain (AID 173);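 note: 0% = growth of vehicle-only control cultures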; conditions: S. cerevisiae sgs1 mutant, active compounds read high
Summary of the method: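 Each compound was added to cultures of the altered yeast strain. Growth was recorded, and inhibition was derived by comparison with vehicle controls.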

[16] = at 5.0 µM (retest, dose inferred, filed as 0.5)
[17] = at 50.0 µM (retest, dose inferred, filed as 5.0)

Measured: growth inhibition

O=C([O][Sn]([O]C(=O)c1ccccc1)([c]1ccccc1)[c]1ccccc1)c1ccccc1
active: [1]; at 33.0 µM 81% | [1]; at 100.0 µM 97% | [2]; at 100.0 µM 86% | [3]; [17] 76% | [4]; at 100.0 µM 88%
inactive: [1]; at 1.2 µM 8% | [1]; at 3.7 µM 1% | [1]; at 11.0 µM 20% | [2]; at 1.2 µM 1% | [2]; at 3.7 µM 14% | [2]; at 11.0 µM 20% | [2]; at 33.0 µM 43% | [3]; [16] 11% | [3]; at 50.0 µM 50.1% | [4]; at 1.2 µM 0% | [4]; at 3.7 µM -4% | [4]; at 11.0 µM -2% | [4]; at 33.0 µM 43%

COc1ccccc1C(=O)OCC1CCCN2CCCCC12 (stereo not drawn)
active: [5]; at 33.0 µM 76% | [5]; at 100.0 µM 97% | [6]; at 33.0 µM 76% | [6]; at 100.0 µM 98% | [7]; at 11.0 µM 80% | [7]; at 33.0 µM 97% | [7]; at 100.0 µM 98% | [8]; at 11.0 µM 73% | [8]; at 33.0 µM 91% | [8]; at 100.0 µM 98% | [9]; at 33.0 µM 97% | [9]; [17] 99% | [9]; at 50.0 µM 90.7% | [9]; at 100.0 µM 97% | [10]; [17] 99% | [10]; at 50.0 µM 93% | [10]; at 100.0 µM 98% | [11]; at 11.0 µM 77% | [11]; at 33.0 µM 98% | [11]; at 100.0 µM 99% | [12]; at 50.0 µM 91.6% | [13]; at 100.0 µM 95% | [14]; at 50.0 µM 90.9% | [1]; at 11.0 µM 94% | [1]; at 33.0 µM 96% | [1]; at 100.0 µM 98% | [2]; at 11.0 µM 73% | [2]; at 33.0 µM 91% | [2]; at 100.0 µM 98% | [15]; at 100.0 µM 98% | [3]; [17] 99% | [3]; at 50.0 µM 90.3% | [4]; at 33.0 µM 95% | [4]; at 100.0 µM 97%
inactive: [5]; at 1.2 µM 22% | [5]; at 3.7 µM 8% | [5]; at 11.0 µM 57% | [6]; at 1.2 µM 0% | [6]; at 3.7 µM -7% | [6]; at 11.0 µM 7% | [7]; at 1.2 µM 4% | [7]; at 3.7 µM -3% | [8]; at 1.2 µM 23% | [8]; at 3.7 µM 15% | [9]; at 1.2 µM 8% | [9]; at 3.7 µM 8% | [9]; [16] 21% | [9]; at 11.0 µM 68% | [10]; at 1.2 µM 0% | [10]; at 3.7 µM -6% | [10]; [16] 53% | [10]; at 11.0 µM 0% | [10]; at 33.0 µM 56% | [11]; at 1.2 µM 10% | [11]; at 3.7 µM 17% | [12]; [16] -17% | [12]; [17] 40% | [13]; at 1.2 µM 8% | [13]; at 3.7 µM -1% | [13]; at 11.0 µM -12% | [13]; at 33.0 µM 63% | [14]; [16] -9% | [14]; [17] 8% | [1]; at 1.2 µM -18% | [1]; at 3.7 µM -5% | [2]; at 1.2 µM 23% | [2]; at 3.7 µM 15% | [15]; at 1.2 µM 10% | [15]; at 3.7 µM -15% | [15]; at 11.0 µM 62% | [15]; at 33.0 µM 63% | [3]; [16] 60% | [4]; at 1.2 µM -5% | [4]; at 3.7 µM -21% | [4]; at 11.0 µM 35%
